Hit rate of the full screen: of about 420,000 compounds, about 50,000 (12%) were called active. Entries that show only a call come without a potency. About 26% were inconclusive and are not listed. Calls come from the whole dose curve; as a rule, active = well fitted inhibition curve with a large enough effect; inconclusive = small, poorly fitted or top-dose-only effect; inactive = flat fitted curve, though single readings scatter. The sample as a whole holds a higher share of actives than the screen did.
Test: qHTS for Inhibitors of human tyrosyl-DNA phosphodiesterase 1 (TDP1): qHTS in cells in presence of CPT; note: nearly all actives have a fitted effect of over 55% in size
Settings: chicken DT40 Tdp1-/-;hTDP1 cells + 20 nM CPT, ATP luminescence, 48 h; series mostly up to 46.2 µM
Procedure, shortened: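 Chicken DT40 Tdp1-/- cells complemented with human TDP1, 400 cells/well, exposed to compounds plus 20 nM camptothecin for at least 48 h at 37 C; viability read as ATP content by CellTiter-Glo luminescence.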
For `COc1cc2nnn(-c3ccncc3)c2cc1OC`, the Potency was “inactive”. With `COc1cc(C(F)(F)F)c(C(=O)N(C)c2ccc(Cl)cc2)cn1` the Potency was “inactive”. For `O=C(NCCCn1ccnc1)/C(=C\c1ccccc1F)NC(=O)c1ccccc1`, the Potency was “inactive”. With `C/C(N)=C(/C#N)C(=O)COC(=O)CNS(=O)(=O)c1ccc(C)cc1` the Potency was “inactive”. With `O=C(NC(=S)Nc1ccccc1N1CCCCC1)c1ccc(F)cc1` the Potency was “inactive”. In the case of `COc1cccc(CCNC(=O)COc2cccc3c2OC(C)(C)C3)c1`, the Potency is reported as “inactive”. For `O=C(CSc1ncnc2sccc12)NC1CCS(=O)(=O)C1` (stereo unspecified), the Potency was “inactive”. With `O=C(Cn1cc(C(F)(F)F)ccc1=O)N/N=C/c1ccc(Cl)cc1Cl` the Potency was “inactive”. In the case of `NS(=O)(=O)c1ccc(CNC(=O)c2cccc(Oc3ccccc3)c2)cc1`, the Potency is reported as “inactive”. In the case of `COc1ccc2occ(C(=O)c3ccc(N=C(C)N(C)C)cc3)c2c1`, the Potency is reported as 16.4 µM (active). In the case of `CCN(CC)CCNC(=O)c1ccc(NS(=O)(=O)c2ccc3c(c2)OCCO3)cc1`, the Potency is reported as “inactive”. For `Cc1ccc(NC(=O)COC(=O)CN2CCCCCC2=O)c(C)c1`, the Potency was “inactive”. For `CCOC(=O)N1CCC(NC(=O)C(NS(=O)(=O)c2ccc3c(c2)CCN3C(=O)CC)C(C)C)CC1` (stereo unspecified), the Potency was “inactive”. With `CN1CCN(S(=O)(=O)c2cccc(C(=O)Nc3cccc(S(N)(=O)=O)c3)c2)CC1` the Potency was “inactive”. In the case of `O=C(CNC(=O)OCc1ccccc1)NC1CCCCNC1=O` (stereo unspecified), the Potency is reported as “inactive”. In the case of `O=C(CSc1nncn1-c1cccnc1)N1CCOCC1`, the Potency is reported as “inactive”. In the case of `Cc1ccc(NS(=O)(=O)c2ccc(F)cc2)nc1`, the Potency is reported as “inactive”. For `CCN(Cc1ccncc1)C(=S)Nc1ccccc1C`, the Potency was “inactive”. For `CN(CC(=O)Nc1ccccc1Cl)C(=O)COc1cccc2c1OC(C)(C)C2`, the Potency was “inactive”. In the case of `NC(=O)C1=C[C@@H](c2csc3ccccc23)C[C@@H](OCc2ccc(CO)cc2)O1`, the Potency is reported as 25.9 µM (active). For `COC(=O)Cn1cnc2scc(-c3ccc(C)c(C)c3)c2c1=O`, the Potency was “inactive”. In the case of `CC(C)NC(=S)N1CCN(C(c2ccccc2)c2ccccc2)CC1`, the Potency is reported as 29.1 µM (active). In the case of `CCCCCCCCC(=O)NCCOc1ccccc1`, the Potency is reported as “inactive”. With `CCNC(=O)c1cccc(NC(=O)C2CC(=O)N(CCc3ccccc3)C2)c1` (stereo unspecified) the Potency was “inactive”. In the case of `N#Cc1ccc(Oc2ccc(C(F)(F)F)cc2NC(=O)c2ccc(F)cc2)cc1`, the Potency is reported as “inactive”. In the case of `N#Cc1c(-c2ccc(F)cc2)cc(C2CC2)nc1SCC(=O)c1cccs1`, the Potency is reported as “inactive”. With `CC1CCN(C(=O)Cn2nnnc2CN2CCOCC2)CC1` the Potency was “inactive”. For `O=C(Cn1c(=O)n(-c2ccc(F)cc2)c(=O)c2sc3ccccc3c21)NC1CCCC1`, the Potency was “inactive”. With `COc1cccc(Nc2nc3ccccc3c3nncn23)c1` the Potency was 16.4 µM (active). In the case of `CN(C)c1ccc(/C=N\S(=O)(=O)c2ccccc2)cc1`, the Potency is reported as “inactive”. In the case of `O=C(Nc1cccc2ccccc12)NC1CC1`, the Potency is reported as “inactive”. In the case of `CC1CCN(C(=O)COC(=O)c2cc(=O)[nH]c3ccccc23)CC1`, the Potency is reported as “inactive”. In the case of `Cc1cccc(C)c1NC(=O)CN(C)C(=O)CCC(=O)c1ccccc1`, the Potency is reported as “inactive”. For `COC(=O)C1=C(C)N=C2SC(C)C(=O)N2C1/C=C/c1ccccc1` (stereo unspecified), the Potency was “inactive”. For `COc1ccccc1NC(=O)CCN1CCN(c2ccc(Cl)cc2)CC1`, the Potency was 14.6 µM (active). In the case of `CCSC1=NCCN1C(=O)c1ccc(S(=O)(=O)N(CC)CC)cc1`, the Potency is reported as “inactive”. In the case of `O=C(CCc1c[nH]c2ccccc12)NCCOc1ccccc1`, the Potency is reported as “inactive”. For `CCN(C[C@H]1N[C@@](CC)(C(=O)OC)[C@H]2C(=O)N(C)C(=O)[C@@H]12)C(=O)Nc1ccc(F)cc1`, the Potency was “inactive”. With `Cc1cc(C(=O)N2CCN(c3ccccn3)CC2)c(C)o1` the Potency was 17.8 µM (active). For `COC(=O)c1sc(NC(=O)COC(=O)C2CCC2)c(C(=O)OC)c1C`, the Potency was “inactive”. For `COc1cc(-c2nnc(NC(=O)C3=COCCO3)o2)cc(OC)c1OC`, the Potency was “inactive”. In the case of `CO/N=C(\C(=O)N[C@@H]1C(=O)N2C(C(=O)O)=C(COC(C)=O)CS[C@H]12)c1csc(N)n1` (stereo in doubt), the Potency is reported as “inactive”. In the case of `O=C(CCS(=O)(=O)c1ccccc1)NC1CCCC1`, the Potency is reported as “inactive”. With `COC(=O)c1c(NC(=O)c2ccc(Cl)c(Cl)c2)sc2c1CCCC2` the Potency was “inactive”. For `CCCCOc1ccc(CSC(=N)N)cc1[N+](=O)[O-]`, the Potency was 13 µM (active). For `COc1ccc(N(Cc2ccccc2)S(=O)(=O)c2cccc(C(=O)O)c2)cc1`, the Potency was “inactive”. With `S=C(Nc1ccc(Cl)cc1Cl)N1CCCC1` the Potency was “inactive”. With `COc1ccc(S(=O)(=O)N(C)CC(=O)N2CCCC2)cc1` the Potency was “inactive”. In the case of `COc1ccc(CNC(=O)COC(=O)CCS(=O)(=O)c2ccc(C)cc2)cc1OC`, the Potency is reported as “inactive”. In the case of `Cc1ccc(C(=O)OCC(=O)NC2CCCCCCC2)cc1C`, the Potency is reported as “inactive”. For `COc1cc(NC(=O)CCNC(=O)Cn2ccc3ccccc3c2=O)cc(OC)c1OC`, the Potency was “inactive”. In the case of `N[C@@H](Cc1ccccc1)C(=O)N1CCC(C(=O)NCC(=O)Nc2ccc(F)cc2)CC1`, the Potency is reported as “inactive”. With `Cc1nc(SCC(=O)N2CCN(c3ccccc3)CC2)[nH]c(=O)c1C` the Potency was “inactive”. With `COc1ccc(CS(=O)/C(Cl)=C(/Cl)C(=O)Nc2ccc(OC)nc2)cc1` (stereo unspecified) the Potency was 0.0184 µM (active). In the case of `CC(C)CCNC(=O)CSc1nc2ccccc2nc1Cc1ccc(Cl)cc1`, the Potency is reported as “inactive”. In the case of `CC(C)c1cc(NCc2ccccn2)n2c(nc3ccccc32)c1C#N`, the Potency is reported as 5.8 µM (active). For `O=C(c1ccc(S(=O)(=O)N2CCOCC2)cc1)N1CCN(c2ccccc2)CC1`, the Potency was “inactive”. In the case of `COc1ccccc1/C=C1\SC(=O)N(CCC(=O)N(C)C2CCS(=O)(=O)C2)C1=O` (stereo unspecified), the Potency is reported as “inactive”. With `O=C(NCC(c1ccc(Cl)cc1)N1CCOCC1)c1ccccc1F` (stereo unspecified) the Potency was 16.4 µM (active). In the case of `COc1ccc(C(=O)OCC(=O)Nc2cc(C)on2)cc1F`, the Potency is reported as “inactive”. For `O=C(NC1CCCC1)C1CC(=O)N(c2ccc(F)cc2)C1` (stereo unspecified), the Potency was “inactive”. For `CNc1cc(-c2c(C)noc2C)ncn1`, the Potency was 13 µM (active). In the case of `CCNC(=S)NCC`, the Potency is reported as “inactive”. In the case of `O=C(Nc1ccc2c(c1)OCCO2)c1cnccn1`, the Potency is reported as “inactive”. With `Cc1csc(NC(=S)Nc2cccc(Cl)c2)n1` the Potency was 1.64 µM (active). With `N#Cc1cccc(OC(=O)c2ccc3c(=O)n4c(nc3c2)CCC4)c1` the Potency was “inactive”. For `Cc1ccc(N2C(=O)CC(Nc3cccc4ccccc34)C2=O)cc1` (stereo unspecified), the Potency was “inactive”. For `CN(C)C(=O)c1cccc(-c2cnc3c(NC=O)cc(-c4ccc(F)cc4)cn23)c1`, the Potency was 6.51 µM (active). With `COc1cccc(Cn2cnc3c([N+](=O)[O-])c(C)c(C)cc32)c1` the Potency was “inactive”. In the case of `Cc1ccc(NC(=O)C(Cc2ccccc2)NS(=O)(=O)c2ccc3c(c2)oc(=O)n3C)cc1C` (stereo unspecified), the Potency is reported as “inactive”. In the case of `COc1cc(C(=O)N2CCOC23CCN(Cc2ccccc2)CC3)cc(OC)c1OC`, the Potency is reported as “inactive”. In the case of `CCOc1cc(C2C(C(=O)c3ccco3)=C(O)C(=O)N2Cc2ccccc2)ccc1O` (stereo unspecified), the Potency is reported as “inactive”. With `CC(=O)NCC(=O)NC1CCCc2c1cnn2-c1ccccc1F` (stereo unspecified) the Potency was “inactive”. In the case of `CCOc1ccc2[nH]c(=O)c(CN(CCCO)C(C)=O)cc2c1`, the Potency is reported as “inactive”. In the case of `O=C(CN1C(=O)CSC1=O)N1CCCC(Nc2ccc(F)cc2)C1` (stereo unspecified), the Potency is reported as “inactive”. With `COc1cc2nc(Cl)nc(NCCO)c2cc1OC` the Potency was “inactive”. In the case of `Cc1ccc(NC(=O)CN(C)C(=O)COC(=O)c2nccnc2N)cc1`, the Potency is reported as “inactive”. With `Cc1ccc(S(=O)(=O)c2nnn3c2nc(N2CCN(c4ccccn4)CC2)c2ccccc23)cc1` the Potency was “inactive”. For `O=C(CN1CCN(c2ccc(Cl)cc2)CC1)c1ccccc1`, the Potency was “inactive”. In the case of `Cc1ccc(C(=O)N/C(=C\c2cccs2)C(=O)NCCc2ccccn2)cc1C`, the Potency is reported as “inactive”. In the case of `CC(=O)c1nn(-c2cccc(C(F)(F)F)c2)c(=O)[nH]c1=O`, the Potency is reported as “inactive”. For `COC(=O)c1ccc2nc(-c3ccc(C)cc3)c(Cc3ccc(OC)cc3C)n2c1`, the Potency was 23.1 µM (active). With `O=C(Nc1cccc(F)c1)c1coc(=O)c(Br)c1` the Potency was 1.3 µM (active). For `CCOc1cc(-c2cc(-c3ccc(NC(C)=O)cc3)nc(N)c2C#N)ccc1O`, the Potency was 18.4 µM (active). For `Cc1cc([N+](=O)[O-])ccc1NC(=O)C1CCCO1` (stereo unspecified), the Potency was “inactive”. With `COc1ncnc2c1ncn2CCCNCCN1CCOCC1` the Potency was “inactive”. For `COc1ccc(-c2ccc(CN3C(CC(C)C)C(=O)N(Cc4cn(CC5CCCCC5)nn4)CCS3(=O)=O)cc2)cc1` (stereo unspecified), the Potency was 18.4 µM (active). For `CCOC(=O)c1[nH]c2c(c1-c1ccccc1)C(=O)CC(c1ccc(Cl)cc1)C2` (stereo unspecified), the Potency was “inactive”. In the case of `Nc1nc(SCc2ccc([N+](=O)[O-])cc2)c2ncn(C3OC(CO)C(O)C3O)c2n1` (stereo unspecified), the Potency is reported as “inactive”. For `Cc1cc(C)c2cc(CN(Cc3cccs3)Cc3nnnn3CC3CCCO3)c(=O)[nH]c2c1` (stereo unspecified), the Potency was 23.1 µM (active). For `COc1ccc2[nH]c3ccc(OC)cc3c2c1`, the Potency was “inactive”. In the case of `COc1ccc2c(c1)OC(O)(C(F)(F)C(F)F)CC2=O` (stereo unspecified), the Potency is reported as 11.6 µM (active). With `CC(C)(C)c1cc(=O)n2c(nc3ccccc32)[nH]1` the Potency was “inactive”. With `Cc1cccc(N(C(=O)c2sc(C)nc2C)C(C(=O)NCC2CCCO2)c2ccccc2)c1` (stereo unspecified) the Potency was “inactive”. In the case of `COC(=O)c1ccccc1NC(=S)NC(=O)c1ccccc1F`, the Potency is reported as “inactive”. In the case of `O=C(Cc1ccccc1)NNS(=O)(=O)c1ccc([N+](=O)[O-])cc1`, the Potency is reported as “inactive”. With `COc1ccc(/C=N/NC(=O)c2cccc(C(F)(F)F)c2)cc1` the Potency was “inactive”. With `COc1ccc(-c2cc(-c3ccc(F)cc3)nc3c2COc2ccccc2-3)cc1` the Potency was “inactive”. With `Cc1cc(NC(=O)CSc2ncc(C(F)(F)F)cc2Cl)no1` the Potency was “inactive”. With `CCOC(=O)C(C)N(c1ccccc1Cl)S(C)(=O)=O` (stereo unspecified) the Potency was “inactive”. With `CCCCNC(=O)CSc1nc2cc3c(cc2c(=O)n1CCCCCC(=O)NCc1ccc2c(c1)OCO2)OCO3` the Potency was “inactive”.

— PubChem BioAssay AID686979 (National Center for Advancing Translational Sciences (NCATS), 2013)
Potency is the fitted concentration of half-maximal effect.
